The whole screen tested about 310,000 compounds, of which about 14,000 (4.5%) showed an effect of 50% or more. Effects have a minus sign here. The list comes from a sample in which strong results are over-represented; it also holds similar structures and randomly drawn compounds.
Molecular target: human ether-à-go-go-related gene (hERG) potassium channel (human, UniProt Q12809)
Experiment: primary screen, population patch clamp on CHO cells stably expressing hERG; higher = less effect of the substance
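Note: peak tail current of the secondary pulse compared with the same well before compound.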

Chain of human ether-à-go-go-related gene (hERG) potassium channel (Q12809 whole entry, looked up): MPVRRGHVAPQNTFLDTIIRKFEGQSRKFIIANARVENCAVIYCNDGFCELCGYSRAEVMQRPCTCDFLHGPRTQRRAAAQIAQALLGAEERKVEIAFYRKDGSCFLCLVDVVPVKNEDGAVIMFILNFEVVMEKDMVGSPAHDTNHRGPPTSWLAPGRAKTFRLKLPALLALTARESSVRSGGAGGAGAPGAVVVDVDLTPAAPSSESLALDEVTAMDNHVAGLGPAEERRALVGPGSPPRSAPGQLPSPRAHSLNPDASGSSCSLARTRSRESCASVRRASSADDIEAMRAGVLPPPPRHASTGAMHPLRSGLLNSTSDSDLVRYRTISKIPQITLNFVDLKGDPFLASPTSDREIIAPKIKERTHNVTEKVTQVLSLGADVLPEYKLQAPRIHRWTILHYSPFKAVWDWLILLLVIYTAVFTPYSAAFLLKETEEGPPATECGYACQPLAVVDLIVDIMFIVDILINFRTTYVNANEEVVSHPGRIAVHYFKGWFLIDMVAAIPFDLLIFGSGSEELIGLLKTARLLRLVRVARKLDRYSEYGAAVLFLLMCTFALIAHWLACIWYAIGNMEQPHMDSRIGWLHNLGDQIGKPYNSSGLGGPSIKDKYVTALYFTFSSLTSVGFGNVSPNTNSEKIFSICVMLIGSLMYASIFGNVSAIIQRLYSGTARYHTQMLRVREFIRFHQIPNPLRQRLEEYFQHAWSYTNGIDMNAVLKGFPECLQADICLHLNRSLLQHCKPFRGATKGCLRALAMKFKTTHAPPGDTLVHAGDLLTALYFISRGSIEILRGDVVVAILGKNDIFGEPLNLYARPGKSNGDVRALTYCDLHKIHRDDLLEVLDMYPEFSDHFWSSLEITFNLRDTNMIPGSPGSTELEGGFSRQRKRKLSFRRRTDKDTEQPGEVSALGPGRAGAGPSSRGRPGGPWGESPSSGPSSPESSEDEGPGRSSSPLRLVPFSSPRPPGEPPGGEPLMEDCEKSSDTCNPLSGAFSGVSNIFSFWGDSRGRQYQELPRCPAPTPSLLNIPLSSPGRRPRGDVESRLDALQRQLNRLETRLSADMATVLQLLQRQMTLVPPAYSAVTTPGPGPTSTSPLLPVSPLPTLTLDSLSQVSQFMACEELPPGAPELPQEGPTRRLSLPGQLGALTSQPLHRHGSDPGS

First: O=C(Nc1cccc(F)c1)c1ccc2ncsc2c1
Second: C/C(=N\NC(=O)c1nc2ccccn2c1C)c1cccc([N+](=O)[O-])c1
The “hERG current change (%, negative = inhibition) at 10uM” value of the first is higher: 9.49% for the first, -23.4% for the second.

Going from `O=C1OCCC1Sc1nnc(-c2cccs2)n1Cc1ccccc1` (stereo not shown) to `Cc1sc2nc(SC3CCOC3=O)n(Cc3ccccc3)c(=O)c2c1C` (stereo not shown), the “hERG current change (%, negative = inhibition) at 10uM” value rises from -29.5% to -9.22%.

Going from `C=CCn1c(SC(C)C#N)nc2sc(CC)cc2c1=O` (stereo not shown) to `C=CCn1c(SC2CCOC2=O)nc2sc(CC)cc2c1=O` (stereo not shown), the “hERG current change (%, negative = inhibition) at 10uM” value falls from -41.2% to -65.4%.

Going from `C=CCn1c(SCc2cc(=O)n3ccsc3n2)nc2scc(C3CC3)c2c1=O` to `C=CCn1c(SC2CCOC2=O)nc2scc(C3CC3)c2c1=O` (stereo not shown), the “hERG current change (%, negative = inhibition) at 10uM” value falls from -9.75% to -64.6%.

Compared with `CCc1cc2c(=O)n(Cc3ccccc3)c(SC3CCOC3=O)nc2s1` (stereo not shown), `C=CCn1c(SC2CCOC2=O)nc2sc(C)c(C)c2c1=O` (stereo not shown) is higher in “hERG current change (%, negative = inhibition) at 10uM” value: -80.4% for the first, -11.2% for the second.

Compared with `C=CCn1c(SCC2CCCCO2)nc2sc(CC)cc2c1=O` (stereo not shown), `COc1ccc2cc(C(=O)C3CCCN(C(=O)Cc4c(C)noc4C)C3)ccc2c1` (stereo not shown) is lower in “hERG current change (%, negative = inhibition) at 10uM” value: -2.19% for the first, -68.5% for the second.

Going from `O=C(Nc1ccccn1)C1CCN(S(=O)(=O)c2ccc3c(c2)OCCO3)CC1` to `O=C(NCc1ccc(Cl)cc1)C1CCC(CNc2c(N3CCOCC3)c(=O)c2=O)CC1` (stereo not shown), the “hERG current change (%, negative = inhibition) at 10uM” value rises from -11.5% to 14.9%.

First: Cc1ccccc1OCC(=O)Nc1cc(Cl)ccc1Oc1ccccc1
Second: Cn1cc(C(=O)OCC(=O)Nc2ccccc2)c2ccccc21
The “hERG current change (%, negative = inhibition) at 10uM” value of the first is higher: 0.121% for the first, -8.39% for the second.

First: O=C1NC(Cc2c[nH]c3ccccc23)C(=O)N1c1ccc(F)cc1 (stereo not shown)
Second: O=C1Nc2ccccc2N(O)N1c1cc(-c2ccc(Cl)cc2)[nH]n1
The “hERG current change (%, negative = inhibition) at 10uM” value of the first is lower: 12.4% for the first, 22.9% for the second.

Going from `CCCNC(=O)C/C(C)=N/NC(=O)C(=O)Nc1ccccn1` to `CCOC(=O)c1ccc(NC(=O)Cn2c(=O)oc3ccccc32)cc1`, the “hERG current change (%, negative = inhibition) at 10uM” value falls from 29.4% to 10.9%.

Compared with `O=C(CN1C(=O)NC2(CCCc3ccccc32)C1=O)N1CCc2ccccc2C1` (stereo not shown), `Cc1ccc(C(=O)C(C)OC(=O)CN2C(=O)NC3(CCCC3)C2=O)cc1C` (stereo not shown) is higher in “hERG current change (%, negative = inhibition) at 10uM” value: -17.3% for the first, 9.76% for the second.

Compared with `COc1ccc(-n2nc(C(=O)N3CCC(N4CCCCC4)CC3)c3c4ccccc4n(C)c3c2=O)cc1`, `COc1ccc(-n2nc(C(=O)N3CCC(C#N)CC3)c3c4ccccc4n(C)c3c2=O)cc1` is lower in “hERG current change (%, negative = inhibition) at 10uM” value: 7.1% for the first, -55.5% for the second.

First: CCN1CCN(C(=O)c2nn(-c3ccc(OC)cc3)c(=O)c3c2c2ccccc2n3C)CC1
Second: CCN1CCN(C(=O)/C(C#N)=C/c2ccc(OC(F)F)cc2)CC1.Cl
The “hERG current change (%, negative = inhibition) at 10uM” value of the first is higher: -4.67% for the first, -74.3% for the second.

Going from `CC1CCN(C(=O)CN2C(=O)C(=O)N(C(C)C)C2=O)c2ccccc2S1` (stereo not shown) to `CCCC(=O)N1CCCC(C(=O)c2cccc(OC(C)C)c2)C1` (stereo not shown), the “hERG current change (%, negative = inhibition) at 10uM” value rises from -4.64% to 3.64%.

First: Cc1ccc2nc(-c3ccc(-c4cccc(Cl)c4)cc3)c(NCc3ccccc3)n2c1.O=C(O)C(F)(F)F
Second: CN(C)S(=O)(=O)c1cccc(NC(=O)COC(=O)c2cn(-c3ccccc3)nc2-c2ccccc2)c1
The “hERG current change (%, negative = inhibition) at 10uM” value of the first is lower: -1.52% for the first, 12.3% for the second.

Compared with `N#C/C(=C\c1ccc(OC(F)F)cc1)C(=O)N1CCCCC1`, `N#C/C(=C\c1ccc(C#N)cc1)C(=O)N1CCCC1` is higher in “hERG current change (%, negative = inhibition) at 10uM” value: -21.8% for the first, 7.75% for the second.

Going from `Cc1cc(-c2nnc(CCC(=O)NCc3ccc(OC(F)(F)F)cc3)o2)no1` to `O=C(Sc1ccc(Cl)cc1)c1cccc(Cn2cc(C(F)(F)F)ccc2=O)c1`, the “hERG current change (%, negative = inhibition) at 10uM” value rises from 3.05% to 18.6%.

Going from `CCOC(=O)c1c(C)[nH]c(C(=O)N2CCCC(C(=O)c3cccc(OC)c3)C2)c1C` (stereo not shown) to `CCOC(=O)CCNC(=O)N1CCCC(C(=O)c2cccc(OC(C)C)c2)C1` (stereo not shown), the “hERG current change (%, negative = inhibition) at 10uM” value falls from -8.55% to -10.3%.

First: COc1c(C)cc(C(=O)C2CCCN(C3CCOCC3)C2)cc1C (stereo not shown)
Second: CCOC(=O)N1CCC(N2CCCC(C(=O)c3cc(C)c(OC)c(C)c3)C2)CC1 (stereo not shown)
The “hERG current change (%, negative = inhibition) at 10uM” value of the first is higher: -15.2% for the first, -57.3% for the second.

First: CCOC(=O)CNC(=O)N1CCCC(C(=O)c2cc(C)c(OC)c(C)c2)C1 (stereo not shown)
Second: COc1c(C)cc(C(=O)C2CCCN(S(=O)(=O)N(C)C)C2)cc1C (stereo not shown)
The “hERG current change (%, negative = inhibition) at 10uM” value of the first is higher: 9.16% for the first, -66.5% for the second.

Going from `CC(=O)N1CCC(N2CCCC(C(=O)c3cccc(Cl)c3)C2)CC1` (stereo not shown) to `CCOC(=O)N1CCC(N2CCCC(C(=O)c3cccc(OC)c3)C2)CC1` (stereo not shown), the “hERG current change (%, negative = inhibition) at 10uM” value falls from 5.55% to -64.8%.

Going from `COc1c(C)cc(C(=O)C2CCCN(S(=O)(=O)c3c(C)noc3C)C2)cc1C` (stereo not shown) to `COc1ccc(C(=O)C2CCCN(C(=O)Cc3c(C)noc3C)C2)cc1OC` (stereo not shown), the “hERG current change (%, negative = inhibition) at 10uM” value falls from -2.78% to -3.81%.

Going from `COc1ccc(C(=O)C2CCCN(S(=O)(=O)N(C)C)C2)c(C)c1` (stereo not shown) to `CCNC(=O)N1CCCC(C(=O)c2ccc3cc(OC)ccc3c2)C1` (stereo not shown), the “hERG current change (%, negative = inhibition) at 10uM” value falls from 0.683% to -22.5%.

Going from `CCOC(=O)N1CCC(N2CCCC(C(=O)c3cccc(OC(C)C)c3)C2)CC1` (stereo not shown) to `CCOC(=O)N1CCC(N2CCCC(C(=O)c3ccc4cc(OC)ccc4c3)C2)CC1` (stereo not shown), the “hERG current change (%, negative = inhibition) at 10uM” value rises from -76.8% to -74.3%.

Compared with `CCCCCCOc1ccc(N2C(=O)CC(N3CCN(CCN=CC4C(=O)CC(C)(C)CC4=O)CC3)C2=O)cc1` (stereo not shown), `CCOC(=O)N1CCC(N2CCCC(CO)(Cc3cccc(Cl)c3)C2)CC1` (stereo not shown) is lower in “hERG current change (%, negative = inhibition) at 10uM” value: -32.5% for the first, -49% for the second.

Going from `CC(C)(C)c1nc(N)nc(=O)[nH]1` to `Cc1noc(C)c1CC(=O)N1CCCC(C(=O)c2ccc(C(C)(C)C)cc2)C1` (stereo not shown), the “hERG current change (%, negative = inhibition) at 10uM” value falls from -1.18% to -18.8%.

Compared with `COc1ccc2cc(C(=O)C3CCCN(C(=O)c4csnn4)C3)ccc2c1` (stereo not shown), `CCOC(=O)N1CCC(N2CCCC(CO)(Cc3cccc(OC)c3)C2)CC1` (stereo not shown) is lower in “hERG current change (%, negative = inhibition) at 10uM” value: -13.2% for the first, -51.7% for the second.

With `CCOC(=O)N1CCC(N2CCCC(CO)(Cc3ccccc3C)C2)CC1` (stereo not shown) the “hERG current change (%, negative = inhibition) at 10uM” value was 0.621%.

Reference: PMC4336329 (PLoS ONE, 2015)
